38 compounds from PubChem BioAssay AID720519 (National Center for Advancing Translational Sciences (NCATS), 2013) can be followed below.

The structures appear in SMILES notation. Records with an inconclusive call do not appear. Where a call stands in place of a potency, no number is given. Activity calls are given as the source filed them. Calls follow the shape of the dose curve; as a rule, active = well fitted activation curve with a large enough effect; inconclusive = small, poorly fitted or top-dose-only effect; inactive = flat fitted curve, though single readings scatter.
Potency is read from the fitted curve at half-maximal effect.

The nature of this assay: qHTS for Inhibitors of Cell Surface uPA Generation: Confirmatory Assay for Cherry-picked Compounds. To be noted: cell surface uPA activity generation, qHTS confirmation; series mostly up to 115 µM. The method in brief:
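RAW 264.7 cells at 4000/well, incubated overnight, then treated with compounds. After 24 h at 37 C, viability was read by ATPlite luminescence. An increase in signal indicates blocked uPA-dependent LF entry.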
A general note: Quantitative high-throughput screening tests each substance at several concentrations.
Take `Cc1cc(C)n(CCCNC(=O)c2ccc(C)o2)n1`: the Potency entry was “inactive”. The same measure for `Cc1nc2ncccn2c1-c1csc(Nc2ccc(S(N)(=O)=O)cc2)n1`: “inactive”; for `CC(C)OC(=O)Nc1ccc(-c2ccc(NC(=O)OC(C)C)cc2Cl)c(Cl)c1`: “inactive”. In the case of `O=C(COc1cccc2ccccc12)NNC(=O)c1cnccn1`, the Potency result was “inactive”. Consider `Cc1ccc2oc(=O)c3cnn(CC(=O)Nc4ccccc4N4CCN(C)CC4)c3c2c1`, for which the Potency is 9.27 µM (active).

Regarding `CC(Sc1nnc2ccccn12)C(=O)NCc1ccc2c(c1)OCO2` (stereo not drawn), the Potency result is “inactive”. As to `CC(=O)c1ccc(NC(=O)CN2CCN(c3ccccc3)CC2)cc1`, the Potency entry is “inactive”.

In the case of `O=C(CC1(O)C(=O)Nc2ccccc21)c1cccc(Br)c1` (stereo not drawn), the Potency result was “inactive”. Next, `O=C1C=C(NNC(=O)c2ccncc2)CC(c2ccccc2)C1` (stereo not drawn): “inactive”; `O=C(NC1CC1)C1CCCN(C(=O)NC2CCCCC2)C1` (stereo not drawn): “inactive”. On to `O=C(C1=C[C@H](c2ccccc2)C[C@H](OCCCCO)O1)N1CCN(Cc2ccc3c(c2)OCO3)CC1`, for which the Potency entry is “inactive”. On to `CC(=O)Nc1ccc(NC(=O)CCCCCN2C(=O)c3ccccc3C2=O)cc1`, for which the Potency result is “inactive”. Consider `O=C(CN1CCOC1=O)N1CCCC(Nc2ccc(F)c(F)c2)C1` (stereo not drawn), for which the Potency entry is “inactive”.

With `O=C(NNC(=O)C1CC(c2cccs2)=NO1)Nc1ccccc1` (stereo not drawn), the Potency result was “inactive”. Regarding `CCN(CC)S(=O)(=O)c1ccc(C(=O)Nc2cccc(C)c2)cc1`, the Potency entry was “inactive”.

In the case of `CCOC(=O)C1CCN(S(=O)(=O)c2c[nH]c(=O)[nH]c2=O)CC1`, the Potency result is “inactive”.

Turning to `CCOc1ccc(N(CC(=O)Nc2ccc(CC)cc2)S(=O)(=O)c2c(C)[nH]c(=O)[nH]c2=O)cc1`, the Potency result is “inactive”. Regarding `Cc1ccccc1NC1c2ccccc2C(=O)N1Cc1ccco1` (stereo not drawn), the Potency result was “inactive”.

On to `COc1ccc2nc(C)cc(Nc3ccccc3O)c2c1`, for which the Potency result is “inactive”.

Regarding `CC(=O)n1cc(/C=N/NC(=O)c2ccc([N+](=O)[O-])cc2)c2ccccc21`, the Potency result was “inactive”. Next, `CC(=O)Nc1c2c(nn1-c1cccc(C)c1)CSC2`: “inactive”; `CCC(COC)NC(=O)CCc1nnc(Cc2c[nH]c3ccccc23)o1` (stereo not drawn): “inactive”. Regarding `COc1ccc(C(=O)NCC(=O)N/N=C/c2c(C)[nH]c3ccccc23)cc1`, the Potency result is “inactive”. For `CCOc1ccc(C2(C)CC(=O)N(C)C2=O)cc1` (stereo not drawn), the Potency entry is “inactive”. With `CCC1Nc2ncnc(N3CCCCC3)c2N(Cc2ccc(Cl)cc2)C1=O` (stereo not drawn), the Potency result was “inactive”. Consider `COc1ccc(S(=O)(=O)c2c(O)c3ccc(C(=O)Nc4ccccc4)cc3[nH]c2=O)cc1`, for which the Potency entry was “inactive”. In the case of `COCCN(C(=O)CSc1nnc(-c2ccncc2)n1C)c1c(N)n(CC(C)C)c(=O)[nH]c1=O`, the Potency entry is “inactive”. As for `COc1ccc(C(=O)NC(=S)Nc2ccc(NC(=O)c3ccco3)cc2)cc1[N+](=O)[O-]`, the Potency entry was “inactive”. `NC(=O)c1cc2c3ccccc3ccn2c1-c1ccccc1`: the Potency entry was “inactive”. As for `Cc1cc(C)n(C(=O)c2cccc([N+](=O)[O-])c2)n1`, the Potency entry is “inactive”. Consider `CCOC(=O)C1(CC2CCCCO2)CCN(Cc2nccn2-c2cccc(C)c2)CC1` (stereo not drawn), for which the Potency result was “inactive”. As to `CC1CCC(NC(=O)c2nn(C)c3c2CS(=O)(=O)c2ccccc2-3)CC1` (stereo not drawn), the Potency entry was “inactive”.

Regarding `COC(=O)CCNS(=O)(=O)c1ccc2nsnc2c1`, the Potency entry is “inactive”. Next, `CC(=O)c1ccc(OCCCCOc2ccc(C(C)=O)cc2)cc1`: “inactive”. As for `CCOC(=O)c1c(NC(=O)CC2SC(N)=NC2=O)sc2c1CCC(C)C2` (stereo not drawn), the Potency result was “inactive”.

With `COCCNC(=O)C(c1c[nH]c2ccccc12)N(C(=O)c1snc(C(N)=O)c1N)c1cccc(OC)c1` (stereo not drawn), the Potency result was “inactive”.

Regarding `COCCNC(=S)N(CCc1c(C)[nH]c2ccccc12)Cc1ccco1`, the Potency entry is “inactive”. For `CCCN1CCN(C(=O)CCCn2c(C)c3cnn(-c4ccccc4)c(=O)c3c2C)CC1`, the Potency result was “inactive”.
